Results filed as inconclusive are left out. Active and inactive are the calls of the source. The call rests on the fitted dose curve; in most records, active means well fitted inhibition curve with a large enough effect; inconclusive means small, poorly fitted or top-dose-only effect; inactive means flat fitted curve, though single readings scatter.
Key:
[1] = system: CRL-7250; test: Cytotoxic Profiling of Annotated Libraries Using Quantitative High-Throughput Screening (AID 1296008); conditions: Five cell lines viability, CellTiter-Glo ATP luminescence, 48-72 h; max response: hits give low values; on max response: on the % scale 0 is the no-effect control and ±100 the full control effect
In short: (§1)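 Cytotoxicity was measured as CellTiter-Glo ATP luminescence, read after 10 min at room temperature. Compound treatment of the cells lasted 48 or 72 hr at 37 degrees Celsius in a qHTS format.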

[2] = system: HEK293; test: as above; conditions: Five cell lines viability, CellTiter-Glo ATP luminescence, 48-72 h; max response: hits give low values
In short: as §1

[3] = system: HaCat; test: as above; conditions: Five cell lines viability, CellTiter-Glo ATP luminescence, 48-72 h; max response: hits give low values
In short: as §1

[4] = system: KB-3-1; test: as above; conditions: Five cell lines viability, CellTiter-Glo ATP luminescence, 48-72 h; max response: hits give low values
In short: as §1

[5] = system: NIH3T3; test: as above; conditions: Five cell lines viability, CellTiter-Glo ATP luminescence, 48-72 h; max response: hits give low values
In short: as §1

[6] = system: HEK293T; test: qHTS assay to identify novel small-molecules to repurpose for Merkel cell carcinoma treatment (AID 1296009); conditions: MCC and control cell lines, CellTiter-Glo viability, 72 h; series mostly up to 44.8 µM
In short: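 After compound transfer in DMSO, plates were kept 72 hr at 37 degree celsius. Luminescent ATP signal from CellTiter-Glo served as viability measure, normalized against DMSO and no-cell controls.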
Further: nearly all actives have a fitted effect of over 60% in size.

OC1COC(OCC2OC(OCCc3ccccc3)C(O)C(O)C2O)C(O)C1O (centres undefined)
inactive: outcome [1] | outcome [2] | max response [3] -7.45% | outcome [4] | outcome [5] | Potency [6]

CC(=O)O[C@H](C[C@@H](C)[C@H]1C(=O)[C@H](O)[C@@]2(C)[C@@H]3CCC4C(C)(C)[C@@H](O[C@@H]5OC[C@H](O)[C@H](O)[C@H]5O)CC[C@@]45C[C@@]35CC[C@]12C)[C@@H]1OC1(C)C (some centres undefined)
inactive: max response [1] 0.817% | outcome [2] | max response [3] 2.98% | outcome [4] | outcome [5] | Potency [6]

Cc1ccc2c(c1)C=Cc1cc(C)ccc1C2c1cn(Cc2ccc(C(=O)Nc3nn[nH]n3)o2)c(=O)[nH]c1=S
inactive: outcome [1] | outcome [2] | max response [3] -1.86% | outcome [4] | max response [5] -7.39% | Potency [6]

C/C=C(\C)C(=O)O[C@H]1[C@@H](O[C@]2(COC(=O)CC(C)C)O[C@H](COC(=O)C(C)C)[C@@H](OC(C)=O)[C@@H]2O)O[C@H](COC(C)=O)[C@@H](O)[C@@H]1O
inactive: outcome [1] | outcome [2] | max response [3] 0.832% | max response [4] 4.8% | max response [5] 0.154% | Potency [6]

CC1CCC2(C(=O)OC3OC(COC4OC(CO)C(O)C(O)C4O)C(O)C(O)C3O)CCC3(C)C(=CCC4C5(C)CCC(O)C(C)(C(=O)O)C5CCC43C)C2C1(C)O (centres undefined)
inactive: outcome [1] | outcome [2] | max response [3] -9.13% | max response [4] 0.532% | outcome [5] | outcome [6] inactive [at 9.27 µM]

CC1(C)NC2N(C1=O)c1ccccc1C2(O)CC(C(=O)O)n1cnc2ccccc2c1=O (centres undefined)
inactive: outcome [1] | outcome [2] | max response [3] -3.78% | outcome [4] | max response [5] -5.13% | Potency [6]

CC1(C)C(=O)C(C)(C)c2cc(C(=O)Nc3ccc(C(=O)O)cc3)ccc21
inactive: max response [1] 2.14% | outcome [2] | max response [3] -8.59% | outcome [4] | outcome [5] | Potency [6]

COC12CC3C(C(C)C1=CC(=O)O2)C(O)C(OC(C)=O)C1C(C)(C)C(OC(C)=O)CCC31C (centres undefined)
inactive: max response [1] 0.349% | outcome [2] | max response [3] -18.1% | outcome [4] | outcome [5] | Potency [6]

NC(=O)[C@H]1CCCCc2c1[nH]c1ccc(Cl)cc21
inactive: outcome [1] | outcome [2] | max response [3] -14.2% | max response [4] 7.59% | max response [5] 4.7% | Potency [6]

C=Cc1cc(O)cc2nc(-c3ccc(O)c(F)c3)oc12
inactive: max response [1] -4.59% | outcome [2] | max response [3] -8.75% | outcome [4] | outcome [5] | Potency [6]

CC1CCC2(C)C(CC(O)C(O)C23CO3)C1(C)CCC1=CC(O)OC1=O (centres undefined)
inactive: max response [1] 3.32% | outcome [2] | max response [3] 0.263% | max response [4] -2.97% | max response [5] -4.84% | Potency [6]

CCC(C)/C=C(C)/C=C/C1=CC2=C(Cl)C(=O)C(C)(OC(C)=O)C(=O)C2=CN1CCCC(=O)O (centres undefined)
inactive: outcome [1] | outcome [2] | max response [3] -6.78% | outcome [4] | max response [5] -0.464% | Potency [6]

CC1(C)CCCC2(C)C1C(O)C=C(CO)C2(O)C(=O)O (centres undefined)
inactive: max response [1] 3.48% | outcome [2] | max response [3] -13.1% | max response [4] 3.33% | max response [5] 3.08% | Potency [6]

COC(=O)[C@H](OC(C)=O)[C@H]1C(C)(C)C(=O)[C@H]2CC3=C4CC(=O)O[C@@H](c5ccoc5)[C@]4(C)CCC3[C@@]1(C)C2=O (some centres undefined)
inactive: max response [1] -5.81% | outcome [2] | max response [3] -1.64% | outcome [4] | outcome [5] | Potency [6]

CC(/C=C/C1(O)C2(C)COC1(C)CC(=O)C2)O[C@@H]1O[C@H](CO)[C@@H](O)[C@H](O)[C@H]1O (some centres undefined)
inactive: max response [1] -2.92% | outcome [2] | max response [3] 3.45% | outcome [4] | max response [5] 3.43% | Potency [6]

CC1CCC2C(C)(C)C(O)CCC2(C)C12Cc1c(O)cc3c(c1O2)CN=C3N (centres undefined)
inactive: max response [1] -3.95% | outcome [2] | max response [3] 3.03% | max response [4] 2.69% | outcome [5] | Potency [6]

CN1C(=O)c2ccccc2NC(=O)[C@]12O[C@@H]2c1cccc(O)c1
inactive: max response [1] -2% | outcome [2] | max response [3] -7.54% | max response [4] 4.06% | max response [5] -15.7% | Potency [6]

CO[C@@]12CC3[C@@H]([C@@H](O)[C@@H](OC(C)=O)C4[C@](C)(COC(C)=O)CCC[C@]34C)[C@@H](C)C1=CC(=O)O2 (some centres undefined)
inactive: outcome [1] | outcome [2] | max response [3] 3.42% | outcome [4] | outcome [5] | Potency [6]

CCC(C)(O)C(O)C(=O)OCc1ccc(O[C@@H]2O[C@H](CO)[C@@H](O)[C@H](O)[C@H]2O)cc1 (some centres undefined)
inactive: max response [1] -2.71% | outcome [2] | max response [3] -0.484% | outcome [4] | max response [5] -0.787% | Potency [6]
